Screens (PubChem)
Mcl1 Bid PPI – Mcl-1/Bid interaction inhibition; inhibition, % at 21.7 µM; Q07820; 220,000 compounds, 0.97% hits; TR-FRET Mcl-1/Bid-Dy647 peptide binding, 1536-well;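 active = compounds that cut the binding signal by more than half at the single screening dose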;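 also: His-tagged Mcl-1 with europium anti-His antibody binding Bid BH3 peptide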
Target sequence (Q07820 whole entry, looked up): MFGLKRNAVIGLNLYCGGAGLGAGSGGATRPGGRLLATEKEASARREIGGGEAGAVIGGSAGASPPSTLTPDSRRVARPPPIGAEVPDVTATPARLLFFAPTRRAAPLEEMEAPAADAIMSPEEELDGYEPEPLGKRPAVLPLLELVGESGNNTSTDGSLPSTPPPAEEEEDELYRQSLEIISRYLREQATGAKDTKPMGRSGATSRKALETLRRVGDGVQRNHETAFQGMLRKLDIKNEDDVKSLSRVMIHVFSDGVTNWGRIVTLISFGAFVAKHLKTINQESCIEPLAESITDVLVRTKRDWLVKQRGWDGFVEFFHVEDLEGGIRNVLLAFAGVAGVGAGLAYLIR
MCL1 BIM primary – disrupts human MCL1 binding to BIM-BH3 peptide; Q07820; GST-MCL1 / FITC-Bim-BH3 fluorescence polarization; inhibition, % at 10.9 µM; 320,000 compounds, 0.68% hits; AID 2057;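 active = inhibition above the mean inhibition of all tested compounds plus 3 SD, set per campaign, cut at about 40% in these data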;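 also: higher means more loss of mP so more displacement of Bim peptide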
GLD-1 RNA inh – GLD-1-TGE RNA interaction inhibition (C. elegans) | Q17339 | purified GLD-1 + fluorescein TGE RNA, fluorescence polarization | inhibition, % at 5.96 µM | 320,000 compounds, 0.44% hits;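 active = percent inhibition above a per-plate cutoff, the plate mean of test compounds plus 3 SD, cut at about 30% in these data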
BCLXL inh – inhibitors of human Bcl-xL | GST-Bcl-xL / FITC-Bim BH3 peptide fluorescence polarization | inhibition, % at 10.9 µM | 320,000 compounds, 0.7% hits;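 active = inhibition above the mean of all tested compounds plus 3 SD, cutoff set per campaign, cut at about 30% in these data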;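 also: inhibitors lower millipolarization by displacing the labeled peptide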
Target sequence (Q07817 whole entry, looked up): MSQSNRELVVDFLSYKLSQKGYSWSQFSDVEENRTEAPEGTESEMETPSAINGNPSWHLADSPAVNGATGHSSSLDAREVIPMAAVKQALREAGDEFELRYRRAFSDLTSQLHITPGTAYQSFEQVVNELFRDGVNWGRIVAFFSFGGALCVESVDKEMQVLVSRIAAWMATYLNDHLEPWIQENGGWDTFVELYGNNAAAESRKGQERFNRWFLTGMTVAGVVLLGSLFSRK
Mcl1 Noxa PPI – disrupts binding of human Mcl-1 to Noxa peptide | Q07820 | TR-FRET Mcl-1/Noxa peptide binding, 2 h | inhibition, % at 21.7 µM | 220,000 compounds, 1.5% hits | AID 1022;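 active = compounds that cut the protein-peptide binding signal by more than 50% relative to plate controls in a single-dose test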;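 also: His-tagged Mcl-1 with rhodamine Noxa BH3 peptide and terbium anti-His antibody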
Bim-Mcl-1 – inhibitors of Bim-Mcl-1 interaction, human; AID 1009; Q07820; inhibition, % at 10 µM; Bead-based flow cytometry, Bim peptide-Mcl-1 binding; 190,000 compounds, 0.1% hits; in the data active = inhibition above about 40%
A number is an active result; n = inactive; x = not tested or not shown. Most compounds without a hit are left out; they make up all but 2.3% or so of the library.

SMILES | Mcl1 Bid PPI | MCL1 BIM primary | GLD-1 RNA inh | BCLXL inh | Mcl1 Noxa PPI | Bim-Mcl-1
c1ccc2oc(-c3csc(N4CCOCC4)n3)cc2c1 | n | n | n | n | n | n
O=C(O)c1ccc(NC2=C(Cl)C(=O)c3ccccc3C2=O)cc1 | n | n | n | n | 53 | x
O=C(O)CCN1C(=O)c2ccccc2Sc2ncccc21 | x | n | n | n | x | x
CC(CC1C(C#N)=C(N)OC2=C1C(=O)CCC2)c1ccccc1 (stereo unspecified) | 60 | n | n | n | n | n
O=C(CSc1nc(N2CCCCC2)nc(N2CCCCC2)n1)N1CCN(c2ccccc2)CC1 | n | x | x | x | n | n
Cc1ccc(C2OC34CCCCCC3C(C#N)(C(=N)O4)C2(C#N)C#N)cc1 (stereo unspecified) | n | n | n | n | n | n
CCCCOc1cccc(C(=O)Nc2ccccc2N2CCCC2)c1 | x | n | n | n | x | x
CCOC(=O)N1CCN(S(=O)(=O)c2ccc(Cl)cc2)CC1 | x | n | n | n | x | x
O=C(O)c1ccc(-c2ccc(/C=C3\NC(=O)N(Cc4ccc(Cl)cc4)C3=O)o2)cc1 | n | x | x | x | 61.0 | x
Cc1ccc(N2C(=O)CC(Nc3ccc(Cl)c(S(=O)(=O)N(C)C)c3)C2=O)c(C)c1 (stereo unspecified) | n | n | n | n | n | n
CCS(=O)(=O)N1CCN(C2CCC(c3ccccc3)CC2)CC1 (stereo unspecified) | 54 | n | n | n | n | n
N#Cc1nc(Cc2cccc3ccccc23)oc1N1CCC(C(N)=O)CC1 | n | n | n | 33.1 | n | n
Cc1ccccc1N/C(=C(/C(Cl)=C(Cl)Cl)[N+](=O)[O-])n1nnc2ccccc21 | 53.9 | n | n | n | n | n
O=C(NC1CCCc2c1cnn2-c1ccc(F)cc1F)c1ccccn1 (stereo unspecified) | n | n | n | 31.2 | n | n
COc1ccc(CC(=O)n2[nH]c(=O)ccc2=O)cc1OC | n | n | n | n | 75 | x
Cc1ccc(/C=C/C(=O)Nc2ccc(N(C)C)cc2)o1 | n | n | n | n | 95 | n
O=C(/C=C/c1ccco1)Nc1cccc(S(=O)(=O)N2CCOCC2)c1 | n | n | n | n | n | n
COc1ccc(-c2[nH]c(-c3ccc(C(=O)O)cc3)nc2-c2ccccc2)cc1 | n | n | n | n | n | n
C=CCn1c(NS(=O)(=O)c2ccccc2)c(S(=O)(=O)c2ccc(C)cc2)c2nc3ccccc3nc21 | n | n | n | n | n | n
Cc1occc1C(=O)NNC(=S)NCc1ccccc1 | n | n | n | n | n | 60
O/N=C1/CCCSc2ccccc21 | n | n | n | n | 86 | n
O=c1c2ccccc2oc2nc3ccn(Cc4ccncc4)c(=O)c3cc12 | n | x | x | x | n | n
C#CCOCCOCCOCCNc1nc(N2CCN(C(=O)[C@H](Cc3cc4ccccc4[nH]3)n3cc([C@@H](N)CC(C)C)nn3)CC2)nc(N2CCN(C(=O)[C@H](Cc3cc4ccccc4[nH]3)n3cc([C@@H](N)CC(C)C)nn3)CC2)n1 | 74.8 | n | n | n | 53.5 | n
CCOC(=O)c1sc(NC(=O)CSc2nnc(-c3ccco3)n2CC)c(C(=O)OCC)c1C | n | n | n | n | 64.3 | n
CC(=O)c1ccc(N2CCN(C(=O)c3ccc4c(c3)OCO4)CC2)cc1 | x | n | n | n | x | x
SMILES | Mcl1 Bid PPI | MCL1 BIM primary | GLD-1 RNA inh | BCLXL inh | Mcl1 Noxa PPI | Bim-Mcl-1
CCOc1cc(/C=C2\SC(=S)N(C(C(=O)O)c3ccccc3)C2=O)ccc1O (stereo unspecified) | 51 | n | n | n | 51 | x
N[C@@H](Cc1cc(I)c(Oc2cc(I)c(O)c(I)c2)c(I)c1)C(=O)O | x | n | n | n | x | x
COC(=O)C1=C(C)Nc2c(c(=O)n(C)c(=O)n2C)C1c1cccc(O)c1 (stereo unspecified) | n | n | n | n | n | x
O=C(CN1CCN(c2ccccc2)CC1)Nc1scc2c1c(=O)oc1ccccc12 | n | n | n | n | n | x
COCCn1c(SCC(=O)Nc2cc(C)on2)nnc1-c1ccco1 | n | n | n | n | n | n
Cc1ccc2nc(Nc3ccccc3)c(C=O)c(=O)n2c1 | x | n | n | n | x | x
CC1CCc2nc3sc4c(c3c(N)c2C1)CCCC4 (stereo unspecified) | n | n | n | n | n | n
CCOC(=O)c1c(C)[nH]c(C2=NNC(=NC3CC3)SC2)c1C | n | n | n | n | 64 | n
COC(=O)c1ccc(OCCCCN2CC(C)OC(C)C2)cc1 (stereo unspecified) | 52 | n | n | n | n | n
O=C1C=CC(=O)C(C2=C3C(=O)N(CCc4ccccc4)CC(=O)N3CCC2)=C1 | n | n | n | n | 84 | n
NC(=O)N1CCN(C(=O)c2ccco2)CC1 | 69.8 | n | n | n | n | n
O=C(NCc1cc(C(F)(F)F)ccc1Cl)c1cccc2c1C(=O)c1ccc(N3CCC(Cc4ccccc4)CC3)cc1S2(=O)=O | x | x | 158.8 | x | x | x
CCCCSc1nnc(CSc2nc3nc(C)cc(C)n3n2)o1 | n | n | n | n | n | n
O=c1c(C(c2ccc(O)cc2)c2c(O)nc3n(c2=O)CCS3)c(O)nc2n1CCS2 | n | n | n | n | 60 | n
Clc1cccc(/C=N/Nc2nc(Cl)nc3ccccc23)c1 | n | n | n | n | 87 | n
CCC(C)NCCOCCSc1ccc(Cl)cc1 (stereo unspecified) | 52.1 | n | n | n | n | n
COc1ccc(C)cc1S(=O)(=O)N(C)CC(=O)NCc1ccco1 | 94 | n | n | n | n | n
O=C(Nc1ccccc1C(=O)O)c1cncc(Br)c1 | n | n | n | n | n | n
CCNC(=O)C1CCCN1S(=O)(=O)c1ccc2ccccc2c1 (stereo unspecified) | x | n | n | n | x | x
O=C(COc1ccc2ccccc2c1)NNC(=O)c1ccc([N+](=O)[O-])cc1 | n | n | n | n | 82 | n
O=C(O)CCCCCN=Cc1c(O)c2ccccc2oc1=O | n | n | n | n | n | n
CN(C)c1ccc(/C=C/c2ccc3ccccc3[n+]2C)cc1 | n | n | n | n | n | n
CC(=O)c1cccc(NC(=O)C2CCN(C(=O)c3ccc([N+](=O)[O-])cc3)CC2)c1 | 73.4 | n | n | n | n | n
Cc1ccc(S(=O)(=O)/N=C(\CCl)N2CCOCC2)cc1 | 67 | n | n | n | n | n
CS(=O)(=O)c1ccc(Cl)c(NC(=O)CSc2n[nH]c(N)n2)c1 | x | n | n | n | x | x
SMILES | Mcl1 Bid PPI | MCL1 BIM primary | GLD-1 RNA inh | BCLXL inh | Mcl1 Noxa PPI | Bim-Mcl-1
O=C(Cc1ccc(-n2c(=S)[nH]c3ccccc3c2=O)cc1)N1CCC(N2CCCCC2)CC1 | n | n | n | n | n | n
O=S(=O)(c1cnc(Cl)c(Br)c1)N1CCCCCC1 | n | n | n | n | n | n
CSc1nc(SCCO)c2sc3nc(-c4ccco4)c4c(c3c2n1)CC(C)(C)OC4 | 85 | x | x | x | 99 | n
Nc1c(S(=O)(=O)c2cccc(Cl)c2)c2nc3ccccc3nc2n1/N=C/c1ccc(O)c(O)c1 | n | n | n | n | 63.5 | n
O=C(N/C(C(=O)N1CCOCC1)=C(\Sc1ncccn1)c1ccccc1)c1ccccc1 | n | n | n | n | n | n
CN(C)c1ccc(NC(=O)Cn2ncn3c(cc4ccccc43)c2=O)cc1 | n | n | n | n | 75.9 | n
C#CCOCCOCCOCCNc1nc(N2CCN(C(=O)[C@H](Cc3cc4ccccc4[nH]3)n3cc([C@@H](N)C(C)CC)nn3)CC2)nc(N2CCN(C(=O)[C@H](Cc3cc4ccccc4[nH]3)n3cc([C@@H](N)Cc4ccc(O)cc4)nn3)CC2)n1 (stereo partly specified) | 85 | n | n | n | 61 | n
CC(=O)Nc1nc2n(n1)C(c1ccc(Cl)cc1)C=C(C)N2 (stereo unspecified) | n | n | n | n | n | n
